The structures appear in SMILES notation. Values joined by “and” are separate entries in the source; they are usually repeats but may differ in a detail not shown here. Identical values can stand only once. About 83,000 compounds went through this panel and 20% of them were active in at least one assay; those are over-represented in the sample as a whole.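 Note: values are percent growth. 100 is the growth of untreated cells, values between 100 and 0 indicate rising inhibition; between -100 and 0 indicates cell death.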 A number with no mark means an inactive call. Active and inactive are the calls of the source. Rule for the calls: active = growth percent below 10; inactive = the rest.

The subject of this experiment is MDA-MB-468 breast. The experiment in a line: NCI-60 one-dose screen, 48 h (100 = growth as untreated, 0 = no growth, -100 = all killed). As to conditions: 10 µM unless noted.
As for `CCc1cnc2ccccc2c1/C=C/c1ccc(N(C)C)cc1`, the growth is 24.9%.
For `COc1cc(-c2nn(-c3cccc(NC(=O)c4ccccc4)c3)cc2-c2ccncc2)ccc1Cl` the value was -19.7% (active); for `CC1OC(C(=O)N2CCN(CCO)CC2)CC1COC1CCCCC1` (stereo not given), 94.6% [50 µM]; for `O=c1cn[nH]c2ccc(Br)cc12`, 109%.
The figure for `CCOc1ccc(N2C(=O)CCSC2=S)cc1` is 97.1%; for `C=C1CC[C@H]2[C@@](C)(CCC3OC(c4ccc(OCc5cn(C6CC(OC(C)=O)C(OC(C)=O)C(COC(C)=O)O6)nn5)cc4)OC[C@]32C)[C@@H]1/C=C/C1=CCOC1=O` (stereo not given in full) it is 47.3%; for `CCN1C(=S)N(CC)C2C1NC(=S)N2/N=C/C=C/c1ccccc1OC` (stereo not given) it is 9.04% (active).
The figure for `COc1ccc(-c2nc(SCCC(C)C)nc(Nc3ccc(F)c(Cl)c3)c2C#N)cc1` is 71.5%.
On to `COc1cc(Nc2ncccc2/C=C/C(=O)c2cc(OC)c(OC)c(OC)c2)cc(OC)c1OC`, for which the growth was -2.82% (active).
Regarding `COc1ccc(/C=N/C2=C(C#N)C(c3ccccc3[N+](=O)[O-])c3ccc4ccccc4c3O2)cc1` (stereo not given), the growth was 104%.
For `Nc1nc(N)c2[nH]cnc2n1` the value was 69.9%.
For `O=[N+]([O-])c1ccc(S(=O)Cc2ccccc2)c([N+](=O)[O-])c1` (stereo not given) the value was -56% (active) and -64.1% (active); for `CCOC(=O)CC/C(C)=N\Nc1ccc([N+](=O)[O-])cc1`, 83.2%.
For `C=C(C)[C@@H]1CC[C@]2(CO)CC[C@]3(C)[C@H](CC[C@@H]4[C@@]5(C)CC[C@H](NCO)C(C)(C)[C@@H]5CC[C@]43C)[C@@H]12` the value was -74.8% (active); for `CN1CCN(Cc2ccc(NC(=O)c3cncc(C#Cc4cnc5ccc(NCCCO)nn45)c3)cc2C(F)(F)F)CC1`, -59.6% (active); for `CN1CCN(C(=O)C(C)(C)c2ccc(C(=O)Nc3cn4cc(-c5ccncc5)ccc4n3)cc2)CC1`, -16.2% (active).
Take `CCCCCCCCn1ccc2cc(NC(=O)Cn3cc(CN4CCCCCC4)nn3)ccc21`: the growth is -67.2% (active).
For `O=C(Nc1ncc(Cc2ccccc2)s1)c1sc2ccccc2c1Cl` the value was 7.07% (active).
The figure for `C=CCn1c(C)nc2cc(Nc3nc(N4CCCC4)nc4ccccc34)ccc21` is 105%.
The figure for `Cn1cc(-c2csc(-c3cn(CCCN4CCOCC4)c4ccc(F)cc34)n2)c2cccnc21` is 49.3%; for `Nc1ccc(Br)cc1C(F)(F)F` it is 110%.
On to `CCCCCCCCn1ccc2cc(NC(=O)Cn3cc(CN4CCC(C)CC4)nn3)ccc21`, for which the growth is -52.9% (active).
For `COc1cccc(/C=C2\Cc3ccccc3C2=O)c1` the value was 99.6%; for `CC(=O)O.[In]`, 101%; for `Cc1cc(=O)[nH]c(NN=C2CCCC2)n1`, 116%.
The figure for `CC[C@H](C)C(=O)O[C@H]1C[C@@H](C)C=C2C=C[C@H](C)[C@H](CC[C@@H]3C[C@@H](O)CC(=O)O3)[C@H]21` is 103%.
For `Nc1ccc2c(c1)Cc1cc(N)c(N)cc1-2` the value was 76.6%; for `CCCCCN1C=C/C(=C\C(=O)N(C)c2ccc(Br)cc2)c2ccccc21`, 73.8%.
For `CNc1cc(C(=O)O)nc(NC)n1`, the growth is 95.5%.
The figure for `Cc1[nH]nc2ccc3nc(-c4ccc5[nH]ncc5c4)c4c(c3c12)CCCC4` is -6.72% (active); for `CCCCC/C(C=C(C#N)C#N)=C/c1ccccc1` it is 97.9%; for `C=C1CC[C@@H]2[C@](C)(COC(C)=O)[C@H](OC(C)=O)CC[C@@]2(C)[C@@H]1CC(Nc1ccc(S(=O)(=O)Nc2cc(C)on2)cc1)C1=CCOC1=O` (stereo not given in full) it is 3.23% (active).
For `O=c1nc(-c2ccccc2)c2cc(-c3ccc(C(F)(F)F)nc3)ccc2[nH]1` the value was 104%; for `CCCCCCNC(=O)Oc1ccc(/C(=C(/CC)Cc2ccccc2)c2ccc(OCCN(CC)CC)cc2)cc1`, 64.4%; for `O=C1c2cc(S(=O)(=O)O)ccc2C(=O)c2c1cccc2[N+](=O)[O-]`, 114%.
For the compound `COc1cccc(C(=O)NCCNc2cc(-c3cn(-c4ccccc4)nc3-c3cccc(OC)c3)ccn2)c1`, the growth was 48.9%.
Regarding `Cc1[nH]c2ncnc(Oc3ccc(NC(=O)Nc4ccc(Cl)c(C(F)(F)F)c4)cc3)c2c1C`, the growth is 69.5%.
The figure for `Cn1ncc2c(Nc3ccc(Br)cc3)nc(Nc3ccc(Br)cc3)nc21` is 51.4%; for `COc1ccc(Cl)cc1NC(=O)c1cc2c([nH]1)-c1nc(NC(=O)C(C)C)sc1CC2` it is 112%; for `COc1ccc(-c2c[nH]c(C(=O)O)c2-c2cc(OC)c3c(c2OC)OCO3)cc1` it is 103%.

These data come from PubChem BioAssay (NCI).
